# Source: PubChem (The Scripps Research Institute Molecular Screening Center)
# Compounds with a hit are over-represented: about 4.8% of the library has one in this group of screens.
# DAX1 inh-1 – inhibits human nuclear receptor DAX1 | P51843 | HEK293 Gal4-DAX1 luciferase reporter, luminescence | inhibition, % at 6.75 µM | 0.99% of 340,000 active | AID 504766;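 active = inhibition above the mean over all tested compounds plus 3 SD, cut at about 4.2% in these data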;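 note: inhibition shows as a rise in luminescence from relieved DAX1 repression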
# Target sequence (P51843 207-470 limits assumed): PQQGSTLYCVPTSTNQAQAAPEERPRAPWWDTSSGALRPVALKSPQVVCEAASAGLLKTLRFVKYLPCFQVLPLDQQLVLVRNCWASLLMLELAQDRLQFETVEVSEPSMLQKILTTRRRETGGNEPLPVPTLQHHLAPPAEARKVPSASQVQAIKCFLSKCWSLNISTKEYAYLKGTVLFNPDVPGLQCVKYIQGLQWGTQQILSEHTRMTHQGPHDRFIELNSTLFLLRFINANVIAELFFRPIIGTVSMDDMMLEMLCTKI
# SMARCA2 act – increases SMARCA2 function in MMTV reporter cells; MG213 cells, MMTV-luciferase reporter, dexamethasone, overnight; activation, % at 9.1 µM; 1% of 370,000 active; AID 652017; in the data active = activation above about 7.8%
# DAX1 inh-2 – blocks DAX1 repression of SF-1 activated StAR promoter. HEK293T StAR-luciferase reporter, SF-1/DAX-1 repression relief. inhibition, % at 6.8 µM. 1.1% of 370,000 active;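 active = inhibition above the mean over all tested compounds plus 3 SD, cut at about 3.6% in these data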;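 note: higher inhibition means more luminescence from relief of DAX-1 repression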
# hcDAF12 agonist – H. contortus DAF-12 activation, primary screen; 1.4% of 370,000 active; activation, % at 6.8 µM; AID 652067; HEK293 hcDAF-12 lit1-tk-luc reporter, luminescence; 0% DMSO, 100% Δ7-dafachronic acid;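 active = activation above the mean of all tested compounds plus 3 SD, cut at about 5.5% in these data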
# ssDAF-12 act – activates DAF-12 receptor from parasite S. stercoralis. HEK293 ssDAF-12/GRIP1 lit1-tk-luc reporter, luminescence; % of 3 µM dafachronic acid response. activation, % at 6.8 µM. AID 652126. 1% of 370,000 active;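 active = activation above the mean over all tested compounds plus 3 SD, cut at about 0.9% in these data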
# hgDAF-12 ag – activates the H. glycines DAF-12 receptor ligand-binding domain | HEK293 GAL4-hgDAF12 UAS-luciferase reporter, agonist luminescence; normalized to butyrate control | activation, % at 6.8 µM | 1.8% of 370,000 active | AID 687014;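 active = activation above a cutoff set at the mean of all screened compounds plus 3 SD, cut at about 10% in these data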
# Numbers stand for hits; n = inactive; x = no result given.
SMILES,DAX1 inh-1,SMARCA2 act,DAX1 inh-2,hcDAF12 agonist,ssDAF-12 act,hgDAF-12 ag
COCCn1c(C)cc(C(=O)CSc2nc3ccccc3c(=O)[nH]2)c1C,6.5,n,n,n,n,n
CCOC(=O)c1c(-c2ccccc2)csc1NC(=O)c1ccc(S(=O)(=O)N2CCOCC2)cc1,n,n,n,n,n,11.3
O=C1C2CCCN2C(c2ccc(F)c(F)c2)N1c1cccc(Cl)c1 (stereo not drawn),4.4,n,n,n,n,n
CCCC1CCC(=NNC(=O)OC(C)(C)C)CC1 (stereo not drawn),5.8,n,n,n,n,n
O=C(O)c1cc2c(o1)CCC/C2=N\O,n,n,n,n,n,n
COC(=O)C[C@H]1CC[C@@H]2[C@@H](COc3ccc(NS(=O)(=O)c4ccccc4Cl)cc3C(=O)N2C)O1,x,n,n,n,n,n
O=C(/C=C/c1ccccc1)Nc1cccc(C(=O)O)c1,n,n,4.4,n,n,12.9
Cc1ccc(/C(N)=N/OC(=O)CCc2ccccc2)cc1,n,n,n,6.2,n,n
O=C(Nc1sc2c(c1-c1nc3ccccc3s1)CCNC2)C(F)(F)F,x,x,x,n,n,n
O=C(COc1ccccc1F)NNC(=O)c1ccc2c(=O)n3c(nc2c1)CCC3,n,n,n,n,n,n
CCCCC(=O)Nc1nc2ccc(C(=O)OC)cc2s1,n,n,n,n,n,11
COc1ccccc1C(=O)NNC(=O)CCC(=O)NCc1ccccc1,n,n,n,5.7,n,n
COc1cccc(N2CCN(CC(=O)Nc3nc4c(s3)CC(C)CC4)CC2)c1 (stereo not drawn),n,n,n,n,n,n
Cc1cccc(NC(=O)CNC(=O)[C@H](CCc2ccccc2)NC(=O)[C@H]2O[C@@H](n3cnc4c(N)ncnc43)[C@H](O)[C@@H]2O)c1C,x,n,n,n,n,n
CC(NC(=O)Nc1ccc(Cl)cc1)C(c1cccs1)N1CCOCC1 (stereo not drawn),n,n,n,n,1.5,n
C#CCn1c(=NC(=O)c2ccco2)sc2cccc(Cl)c21,n,n,n,n,n,n
COCO[C@@H]1CC(CO)=C[C@H]2OCO[C@H]21,x,x,x,n,n,n
Cc1nc(NC(=O)c2cccc(Cl)c2)sc1C(=O)N1CCCCC1,n,n,n,n,n,11
O=C(NCCc1c[nH]c2ccccc12)c1c(Cl)nc2sccn12,n,n,n,n,n,n
O=C(CCc1ccccc1)NC(=S)Nc1ccccc1Br,8.4,n,n,n,n,n
Cn1cccc1C(=O)N1CCN(S(=O)(=O)c2ccc(F)cc2)CC1,x,n,n,n,n,n
C=CCOC(=O)N[C@H](c1ccc2ccccc2c1)[C@H](C)/C=C/CC(=O)OC,x,n,n,n,n,n
C/C=C/C(=O)N1CCC(C(=O)NCC2COc3ccccc3O2)CC1 (stereo not drawn),x,n,n,n,n,n
Cn1c(C(=O)NCCCN2CCOCC2)cc2c(=O)n(C)c3ccccc3c21,n,n,n,n,n,n
COC(=O)[C@H](C)N(Cc1cn(Cc2ccccc2)nn1)S(=O)(=O)c1ccccc1Br,x,7.8,n,n,n,n
SMILES,DAX1 inh-1,SMARCA2 act,DAX1 inh-2,hcDAF12 agonist,ssDAF-12 act,hgDAF-12 ag
CCc1nnc(NC(=O)/C=C/c2ccco2)s1,n,n,n,n,n,n
COc1ccc(-n2ccnc2CN2CCN(C3CCCC3)C(CCO)C2)cc1 (stereo not drawn),4.7,n,n,n,n,n
C(=N\Nc1nc(-c2ccccc2)cs1)/c1ccncc1,n,n,n,n,n,n
O=C(NCCc1ccccc1Cl)[C@@H]1CCCN1C(=O)[C@@H](NC(=O)N1CCOCC1)C1CCCCC1,x,n,n,n,n,n
O=S1(=O)c2ccc(N3CC[C@H](O)C3)cc2O[C@H]2CCN1C2,x,n,n,n,n,n
CCOc1ccc2c(c1)ncn2Cc1ccccc1,4.7,n,n,n,n,n
COC(=O)C1CN(Cc2cn(Cc3ccccc3)nn2)CCS(=O)(=O)N1Cc1ccc(OC)cc1 (stereo not drawn),x,n,n,n,n,n
COc1cccc(-c2cc(C(=O)Nn3cnnc3)c3ccccc3n2)c1,n,n,n,6.0,n,n
Cc1ccc(OCC(=O)Nc2ccc(C(=O)Nc3ccccc3C(=O)O)cc2)cc1C,n,n,n,n,n,11
CCN(CC)CCCNC(=O)C1CCN(c2ncnc3c2sc2cccc(F)c23)CC1,n,n,n,n,1.0,n
CC1(NC(=O)Nc2cccc(Br)c2)CCS(=O)(=O)C1 (stereo not drawn),5.2,n,n,n,n,n
